Records with an inconclusive call do not appear. Calls of active or inactive are those of the source.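 Rule for the calls, unless noted: active = viability at or below 27.92% in each of two runs, the all-compound median minus 4 SD; inconclusive = no clear call, values can overlap the other calls; inactive = the rest.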

Test [1] in a line: Her2 expression decrease, cell viability multiplex – SKBR3 breast tumor cells, AlphaScreen, ATP viability, primary screen (AID 461;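 active = Her2 level under about 52% in both replicate screens, with viability over 70% of control, limit read from the data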;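 for Her2 level: lower value means less Her2 protein in the cells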;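 for viability: percent of carrier control wells set as 100% viability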). The note with it: SKBR3 Her2 protein level, 18-24 h, measured here: SKBR3 viability, ATP luminescence, at 10 µM. A general note: Bead proximity is the source of the signal in Alpha formats.
For test [2], the target named is Receptor tyrosine-protein kinase erbB-2 (Homo sapiens) (UniProt P04626). Described as above. The note with it: 18-24 h, at 10 µM, stronger effect = lower value.
Chain of Receptor tyrosine-protein kinase erbB-2 (Homo sapiens) (P04626 whole entry, looked up): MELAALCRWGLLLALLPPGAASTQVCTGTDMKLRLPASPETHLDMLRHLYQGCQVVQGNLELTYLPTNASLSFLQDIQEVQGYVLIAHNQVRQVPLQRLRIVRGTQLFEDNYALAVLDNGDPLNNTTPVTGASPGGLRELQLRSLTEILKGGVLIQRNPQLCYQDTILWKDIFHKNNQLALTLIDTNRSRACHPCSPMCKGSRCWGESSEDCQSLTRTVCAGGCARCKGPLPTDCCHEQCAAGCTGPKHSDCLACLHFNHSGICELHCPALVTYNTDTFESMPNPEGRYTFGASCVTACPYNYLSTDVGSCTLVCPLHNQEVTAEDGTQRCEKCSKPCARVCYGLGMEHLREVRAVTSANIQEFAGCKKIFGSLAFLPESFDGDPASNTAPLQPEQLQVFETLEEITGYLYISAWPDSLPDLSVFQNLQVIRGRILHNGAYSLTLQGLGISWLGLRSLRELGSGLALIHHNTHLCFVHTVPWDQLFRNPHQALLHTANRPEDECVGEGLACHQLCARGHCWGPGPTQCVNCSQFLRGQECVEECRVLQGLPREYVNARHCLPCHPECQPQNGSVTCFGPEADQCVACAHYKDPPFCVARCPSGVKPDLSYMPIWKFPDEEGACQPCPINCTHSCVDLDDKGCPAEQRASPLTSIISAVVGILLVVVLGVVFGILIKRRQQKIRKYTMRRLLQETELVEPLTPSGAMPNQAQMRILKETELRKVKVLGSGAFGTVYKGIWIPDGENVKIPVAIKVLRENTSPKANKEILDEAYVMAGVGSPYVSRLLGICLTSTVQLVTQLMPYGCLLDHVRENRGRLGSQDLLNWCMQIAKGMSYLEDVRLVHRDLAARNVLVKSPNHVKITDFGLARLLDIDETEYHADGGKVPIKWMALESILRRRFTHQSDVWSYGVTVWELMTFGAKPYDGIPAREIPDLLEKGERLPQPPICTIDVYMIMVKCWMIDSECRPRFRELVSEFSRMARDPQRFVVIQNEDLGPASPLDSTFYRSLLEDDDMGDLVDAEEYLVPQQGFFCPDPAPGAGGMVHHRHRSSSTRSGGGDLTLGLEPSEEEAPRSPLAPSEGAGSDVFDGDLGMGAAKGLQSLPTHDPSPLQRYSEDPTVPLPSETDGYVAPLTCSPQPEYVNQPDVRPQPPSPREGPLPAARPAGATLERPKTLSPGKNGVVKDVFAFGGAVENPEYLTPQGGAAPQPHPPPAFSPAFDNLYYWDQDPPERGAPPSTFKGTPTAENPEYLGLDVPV
Test [3] can be described thus: reduced viability of SK-BR-3 breast cancer cells – cell-based, 24 h, human, pilot screen (AID 572;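 active = viability at or below 10% of carrier control in both of two separate runs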;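 note: compound exposure lasted between 18 and 24 h rather than exactly 24 h; 100% = carrier-treated control wells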). The note with it: SK-BR-3 viability, CellTiter-Glo luminescence, at 10 µM, stronger effect = lower value. Background: ATP-based viability assays read luminescence as a measure of living cells.
Test [4] in a line: HUVEC growth inhibition – cell-based, human, primary screen (AID 575;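 active = viability at or below 30% in both replicate assays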;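 note: 100% = median of untreated cell wells with 0.1% DMSO on each plate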). The note with it: HUVEC proliferation, CellTiter-Glo luminescence, 72 h; at 10 µM; stronger effect = lower value.
A short description of test [5]: H69AR cell proliferation blockers – human, duplicate replicates, primary screen (AID 580;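 active = viability at or under a set limit in both replicates, limit being median viability minus 3 SD, cut at about 48% in these data, passing the limit was not always enough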;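 note: 100% = mean luminescence of untreated wells and 0% = no signal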). The note with it: H69AR lung tumor cells viability, ATP luminescence, 72 h; at 10 µM; stronger effect = lower value.
The nature of test [6]: MRP1 drug-resistance reversers in H69AR cells – cell-based, doxorubicin co-treatment, pilot screen (AID 601;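 active = viability loss from added drug above about 55%, and viability with drug at most 40%, in both replicates, limit read from the data, passing the limit was not always enough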). The note with it: CellTiter-Glo, 72 h, at 10 µM; for differential viability (reversal): stronger effect = higher value.
Test [7] can be described thus: yeast transport mutant growth inhibition pilot in 384-well plates, post-Golgi transport modulator project (AID 636; in the data active = inhibition above about 31%). The note with it: absorbance 615 nm, about 18 h, stronger effect = higher value.
A short description of test [8]: growth suppression of yeast trafficking mutant, preliminary HTS, modulators of trafficking downstream of Golgi apparatus project, 1536-format plate, OD 615 nm (AID 637; in the data active = inhibition above about 30%). The note with it: yeast transport mutant growth, absorbance 615 nm, 18 h; stronger effect = higher value.
Test [9] in a line: S. cerevisiae growth inhibition in permissive medium (OD615), pilot counter-assay for S. cerevisiae lifespan shortening project, permissive growth control (AID 705;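 active = growth inhibition above 25% in both replicates, a cutoff set 3 SD above the mean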). The note with it: OD615, 24 h, at 10 µM, stronger effect = higher value.
Test [10] can be described thus: S. cerevisiae growth inhibition in restrictive medium, OD615, pilot screen, restrictive growth control, yeast lifespan reduction project (AID 706;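 active = growth inhibition above a set limit, 3 SD over mean compound inhibition, in both replicates, cut at about 43% in these data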;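 note: modified DeaD lifespan yeast strain shifted to restrictive glucose medium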). The note with it: OD615, 48 h, at 10 µM, stronger effect = higher value.
A short description of test [11]: doxorubicin toxicity protection in MRP-1 cells – H69AR cells, CellTiter-Glo, duplicate, MRP-1 activator project, pilot screen (AID 807;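 active = viability increase at or above a cutoff of the median across tested compounds plus 3 SD, cut at about 8.5% in these data, passing the limit was not always enough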;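 note: compound pretreatment 18-22 h then 72 h combined with doxorubicin; 0% = doxorubicin alone and 100% = vehicle without doxorubicin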). The note with it: H69AR viability with doxorubicin, CellTiter-Glo luminescence; at 10 µM; stronger effect = higher value.
Test [12] in a line: viability of HCT116 without oncogenic beta-catenin – human colon tumor cells, pilot screen (AID 823;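 active = cell viability at or below a set limit in both duplicate runs, the limit being the all-compound median minus 4 SD, cut at about 23% in these data, passing the limit was not always enough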;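 note: 0% = wells killed by 20 µM Hyamine and 100% = untreated DMSO cell wells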). The note with it: HCT116 beta-catenin knockout viability, CellTiter-Glo, 60 h; at 10 µM; stronger effect = lower value.
A short description of test [13]: viability of PTEN-null HCT116 cells – cell-based, HCT116 clonal line, CellTiter-Glo, pilot screen (AID 824).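 Note: 0% = 20 µM Hyamine control and 100% = vehicle cell control.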 The note with it: HCT116 PTEN-deleted viability, 60 h, at 10 µM, stronger effect = lower value.
Test [14] in a line: RAM pathway blockade in budding yeast – dse1pr::URA3 reporter, 5-FOA selection, pilot screen (AID 869;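 active = inhibition over a set limit, the all-compound mean plus 3 SD, in both replicate runs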;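 note: 0% = DMSO wells with no growth and 100% = 10 µM 1-NA-PP1 with full growth; RAM network block rescues cells from 5-FOA so hits raise OD615 growth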). The note with it: S. cerevisiae dse1pr::URA3 5-FOA growth, OD615, 2 d; at 10 µM; stronger effect = higher value; strain carries analog-sensitive mutant Cbk1 kinase.
Test [15] is described as follows: RAM signaling pathway blockade in yeast – S. cerevisiae, Pdr1DBD-CYC8 efflux-inhibited sensitized strain, primary screen (AID 1298;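 active = RAM network inhibition above 8.4% in each of two replicates, 3 SD over the compound average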;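 note: 0% = DMSO untreated cells without growth and 100% = 10 µM 1-NA-PP1 full growth; higher means more yeast growth rescued from 5-FOA killing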). The note with it: S. cerevisiae cbk1-as DSE1-URA3 strain, 5-FOA growth OD615, 2 d; at 50 µM; stronger effect = higher value.
Where [16] appears, read: H69AR cells + 2 uM doxorubicin, measured here: viability with 2 uM doxorubicin, stronger effect = lower value.
The mark [17] stands for this setting: H69AR cells, compound alone cytotoxicity.

Regarding `CC1(C)CC(=O)C(C=NCCO)=C(O)C1`, the viability (usually a read-out of living cells in per cent, often relative to untreated cells) in [1] was 100%; in test [3], 100% (inactive); in [4], 113% (inactive); in [5] it was 91.2% (inactive); in test [6] (setting [16]) it was 88.9%; in [6] (setting [17]), 91.2%. Also, the viability in test [12] was 102% (inactive); in test [13], 101% (inactive). In addition, the Her2 level in test [2] is 97.5% (inactive). Besides, the differential viability (reversal) in [6] (H69AR cells + 2 uM doxorubicin) was 2.35% (inactive). Moreover, the values for the inhibition in [7], in [8] and in test [14] were -6.08% (inactive), 5.83% (inactive) and 1.19% (inactive), respectively. Besides, the figures for the growth inhibition in [9] and in test [10] were 5.08% (inactive) and -3.12% (inactive), respectively. For the same compound, the viability increase in test [11] was 1.5% (inactive). Also, the RAM network inhibition in test [15] is 2.26% (inactive).

With `COc1ccc(NS(=O)(=O)c2coc(C(N)=O)c2)cc1Cl`, the viability in test [1] was 101%; in [3], 101% (inactive); in [4] it was 119% (inactive); in test [5] it was 99.1% (inactive); in test [6] (setting [16]), 107%; in [6] (setting [17]), 99.1%. In addition, the viability in test [12] was 108% (inactive); in test [13], 102% (inactive). For the same compound, the Her2 level in test [2] is 110% (inactive). In test [6] (H69AR cells + 2 uM doxorubicin), the differential viability (reversal) was -8.07% (inactive). Further, the inhibition (as a rule, the drop in the measured response relative to a control, in per cent) in test [7] was 0% (inactive); in [8] it was 11% (inactive); in test [14] it was 1.92% (inactive). The growth inhibition in [9] was -21.1% (inactive); in [10], -10.9% (inactive). In addition, in test [11], the viability increase was -0.71% (inactive). The RAM network inhibition in test [15] was 1.58% (inactive).

Take `COc1ccccc1N1CCN(C(=O)c2cc(C3CC3)on2)CC1`: the viability in test [1] is 84%; in test [3], 84% (inactive); in test [4] it was 80.8% (inactive); in test [5] it was 86.5% (inactive); in [6] (setting [16]) it was 93.2%; in test [6] (setting [17]), 86.5%. The viability in test [12] was 98.5% (inactive); in test [13] it was 103% (inactive). Further, in test [2], the Her2 level was 110% (inactive). For the same compound, the differential viability (reversal) in [6] (H69AR cells + 2 uM doxorubicin) was -6.73% (inactive). In addition, the inhibition in [7] was -0.64% (inactive); in [8], -3.5% (inactive); in test [14], 0.905% (inactive). Besides, the figures for the growth inhibition in test [9] and in test [10] were -9.72% (inactive) and 0.825% (inactive), respectively. For the same compound, the viability increase in test [11] is 0.32% (inactive). Besides, in [15], the RAM network inhibition is 2.48% (inactive).

For the compound `COc1ccc(S(=O)(=O)Cc2ccc(C(=O)N3CCOCC3)o2)cc1`, the viability in test [1] was 106%; in test [3], 106% (inactive); in [4], 94.2% (inactive); in test [5] it was 99.5% (inactive); in test [6] (setting [16]), 101%; in [6] (setting [17]) it was 99.5%. Further, the figures for the viability in test [12] and in test [13] were 111% (inactive) and 99.2% (inactive), respectively. Also, the Her2 level in test [2] was 126% (inactive). Besides, the differential viability (reversal) in test [6] (H69AR cells + 2 uM doxorubicin) is -1.56% (inactive). The values for the inhibition in test [7], in [8] and in test [14] were 0% (inactive), -0.83% (inactive) and 0.96% (inactive), respectively. Also, the growth inhibition in [9] is -4.55% (inactive); in test [10], -13.3% (inactive). Besides, the viability increase in [11] is -0.14% (inactive). In test [15], the RAM network inhibition is 1.62% (inactive).

With `O=c1oc2c3c4c(cc2s1)CCCN4CCC3`, the viability in [1] was 89%; in test [3], 89% (inactive); in test [4], 101% (inactive); in [5], 95.6% (inactive); in test [6] (setting [16]), 91.2%; in test [6] (setting [17]), 95.6%. The viability in [12] is 101% (inactive); in test [13], 97.1% (inactive). For the same compound, the Her2 level in test [2] is 86% (inactive). In addition, the differential viability (reversal) in test [6] (H69AR cells + 2 uM doxorubicin) is 4.35% (inactive). The inhibition in test [7] was -4.42% (inactive); in test [8], -2% (inactive); in test [14], 1.76% (inactive). Besides, the values for the growth inhibition in [9] and in test [10] were 2.12% (inactive) and -7.54% (inactive), respectively. Further, in test [11], the viability increase was -3.91% (inactive). Moreover, the RAM network inhibition in test [15] is 6.79% (inactive).

`COC(=O)c1ccc(NC(=O)CN2CCCC2)cc1`: the viability was 107% in test [1]; 107% (inactive) in [3]; 104% (inactive) in test [4]; 99.9% (inactive) in test [5]; 99.2% in [6] (setting [16]); 99.9% in test [6] (setting [17]). The viability in [12] is 98% (inactive); in test [13], 102% (inactive). In addition, the Her2 level in [2] is 97.5% (inactive). Besides, in test [6] (H69AR cells + 2 uM doxorubicin), the differential viability (reversal) was 0.64% (inactive). Further, the results for the inhibition in [7], in test [8] and in [14] were -2% (inactive), -1.13% (inactive) and 0.115% (inactive), respectively. The growth inhibition is -4.15% (inactive) in [9] and -3.12% (inactive) in test [10]. For the same compound, in test [11], the viability increase is -0.69% (inactive). The RAM network inhibition in [15] is 0.47% (inactive).

As for `Nc1cc(N)cc(-c2nc3ccccc3o2)c1`, the viability in test [1] is 100%; in [3], 100% (inactive); in test [4], 87.3% (inactive); in test [5], 93.7% (inactive); in test [6] (setting [16]), 74.7%; in test [6] (setting [17]) it was 93.7%. Further, the viability in test [12] was 100% (inactive); in test [13] it was 95.4% (inactive). Further, the Her2 level in test [2] was 106% (inactive). For the same compound, the differential viability (reversal) in test [6] (H69AR cells + 2 uM doxorubicin) was 19.1% (inactive). In addition, the inhibition is -2.4% (inactive) in test [7], 3.17% (inactive) in [8] and 2.14% (inactive) in test [14]. The growth inhibition in test [9] is 1.61% (inactive); in test [10] it was 6.39% (inactive). The viability increase in test [11] was -0.39% (inactive). Also, the RAM network inhibition in test [15] is 0.61% (inactive).

Consider `CCCN1CC23C=CC(O2)C(C(=O)O)C3C1=O` (stereo not drawn), for which the viability in test [1] is 81.5%; in [3], 81.5% (inactive); in test [4], 85.4% (inactive); in test [5], 98.1% (inactive); in test [6] (setting [16]) it was 99.7%; in test [6] (setting [17]), 98.1%. For the same compound, the values for the viability in test [12] and in test [13] were 100% (inactive) and 101% (inactive), respectively. Moreover, the Her2 level in test [2] is 94% (inactive). For the same compound, the differential viability (reversal) in [6] (H69AR cells + 2 uM doxorubicin) is -1.58% (inactive). Moreover, the inhibition is -3.87% (inactive) in [7], 0.16% (inactive) in [8] and 1.96% (inactive) in test [14]. Also, the growth inhibition in [9] is -2.17% (inactive); in [10], 2.93% (inactive). Also, the viability increase in [11] is -0.49% (inactive). Besides, the RAM network inhibition in test [15] was -1.04% (inactive).

Turning to `O=C(OCn1nnc2ccccc2c1=O)c1cc2ccccc2o1`, the viability was 88% in test [1]; 88% (inactive) in test [3]; 94.6% (inactive) in test [4]; 91.7% (inactive) in test [5]; 115% in test [6] (setting [16]); 91.7% in test [6] (setting [17]). The viability is 99.5% (inactive) in [12] and 104% (inactive) in [13]. The Her2 level in test [2] was 106% (inactive). Further, in [6] (H69AR cells + 2 uM doxorubicin), the differential viability (reversal) was -23.7% (inactive). Further, the inhibition was -5.47% (inactive) in test [7], -8.5% (inactive) in test [8] and 3.96% (inactive) in test [14]. Moreover, the growth inhibition in test [9] was 3.37% (inactive); in test [10], -2.58% (inactive). Also, the viability increase in test [11] was 1.18% (inactive). Further, in test [15], the RAM network inhibition was 7.11% (inactive).

Values taken from PubChem BioAssay.
